# Results published in PubChem BioAssay AID720700 (The Scripps Research Institute Molecular Screening Center, 2013).
# Among all 370,000 compounds or so, about 3,100 (0.84%) were called active. This is one part of a sample in which actives are shown more often than they occur. Cut-off read from the data, not from the text of the source: active = inhibition above about 9.5%; inactive = the rest.
# Target: 1-phosphatidylinositol 4,5-bisphosphate phosphodiesterase gamma-1 (Homo sapiens) (UniProt P19174)
# Assay: PLC-gamma1 enzyme inhibitors, primary screen, biochemical, fluorescence, purified enzyme (AID 720700)
# Settings: purified PLC-gamma1, fluorogenic substrate, at 12.2 µM, active compounds read high
# Sequence of 1-phosphatidylinositol 4,5-bisphosphate phosphodiesterase gamma-1 (Homo sapiens) (P19174 whole entry, looked up): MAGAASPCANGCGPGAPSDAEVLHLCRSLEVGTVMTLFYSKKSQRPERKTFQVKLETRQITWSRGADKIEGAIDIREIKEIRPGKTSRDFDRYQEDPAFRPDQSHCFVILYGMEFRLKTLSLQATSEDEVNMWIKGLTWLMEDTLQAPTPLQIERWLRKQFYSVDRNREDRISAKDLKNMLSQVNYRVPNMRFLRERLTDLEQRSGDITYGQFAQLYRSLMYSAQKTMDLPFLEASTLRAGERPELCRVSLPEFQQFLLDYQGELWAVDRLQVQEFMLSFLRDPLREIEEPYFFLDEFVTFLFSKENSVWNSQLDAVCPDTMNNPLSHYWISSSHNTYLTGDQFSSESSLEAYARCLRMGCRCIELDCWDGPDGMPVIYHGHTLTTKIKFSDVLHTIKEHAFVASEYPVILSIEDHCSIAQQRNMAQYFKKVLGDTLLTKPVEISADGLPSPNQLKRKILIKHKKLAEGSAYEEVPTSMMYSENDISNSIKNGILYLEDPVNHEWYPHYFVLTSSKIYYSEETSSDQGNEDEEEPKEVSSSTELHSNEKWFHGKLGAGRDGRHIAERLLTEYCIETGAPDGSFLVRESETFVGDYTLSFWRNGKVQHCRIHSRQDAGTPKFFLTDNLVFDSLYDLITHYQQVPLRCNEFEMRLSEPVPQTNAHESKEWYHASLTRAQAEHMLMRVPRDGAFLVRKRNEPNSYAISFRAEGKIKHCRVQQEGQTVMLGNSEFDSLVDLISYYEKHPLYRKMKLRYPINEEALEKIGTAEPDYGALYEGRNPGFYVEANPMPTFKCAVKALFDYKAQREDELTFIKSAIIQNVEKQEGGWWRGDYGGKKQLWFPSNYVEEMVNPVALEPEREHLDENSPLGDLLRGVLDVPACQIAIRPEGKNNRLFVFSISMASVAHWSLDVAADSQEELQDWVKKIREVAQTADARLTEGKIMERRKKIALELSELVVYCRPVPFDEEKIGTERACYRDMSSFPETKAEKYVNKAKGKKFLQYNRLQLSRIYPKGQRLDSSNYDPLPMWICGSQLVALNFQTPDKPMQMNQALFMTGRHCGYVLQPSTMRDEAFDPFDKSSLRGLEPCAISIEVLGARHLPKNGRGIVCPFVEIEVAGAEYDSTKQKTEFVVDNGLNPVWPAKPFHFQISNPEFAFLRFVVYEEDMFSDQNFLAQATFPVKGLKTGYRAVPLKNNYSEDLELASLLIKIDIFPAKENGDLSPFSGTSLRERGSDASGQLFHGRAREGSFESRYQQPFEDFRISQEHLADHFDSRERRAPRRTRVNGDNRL
row,SMILES,inhibition
1,COc1ccc(-n2c(COc3ccccc3)nnc2SCC(=O)Nc2ccc3c(c2)OCO3)cc1,-1.32% (inactive)
2,FC(F)(F)c1cccc(Cn2ccc3ccc(-c4ccc5ccn(Cc6ccccc6)c5c4)cc32)c1,-66.4% (inactive)
3,CS(=O)(=O)c1ccc(Cl)c(NC(=O)COC(=O)c2cccc(S(=O)(=O)N3CCCC3)c2)c1,1.69% (inactive)
4,COCCNc1nc(N)c([N+](=O)[O-])c(N2CCCCCC2)n1,7.3% (inactive)
5,COc1cccc(CNC(=O)C2CCCN(c3nc4ccccc4o3)C2)c1OC (stereo unspecified),0.94% (inactive)
6,Cc1[nH]c(C)c(S(=O)(=O)N2CCN(c3cccc(C(F)(F)F)c3)CC2)c1C(=O)N1CCCCC1,0.49% (inactive)
7,O=C(NCCCN1CCCCC1)C1CC(=O)N(CCc2ccccc2)C1 (stereo unspecified),10% (active)
8,Clc1ccc(C2[C@H]3CN(CC4CCCCC4)[C@H](c4ccccc4)C34CC2(c2cccnc2)C4)cn1 (stereo partly specified),12.1% (active)
9,C=CC1=C(C(=O)O)N2C(=O)[C@@H](NC(=O)/C(=N\OCC(=O)O)c3csc(N)n3)[C@H]2SC1,23.4% (active)
10,Nn1c(SCC(=O)Nc2ccc(S(N)(=O)=O)cc2)nnc1-c1n[nH]c2c1CCC2,3.04% (inactive)
11,COc1ccc(NS(=O)(=O)c2ccc(C)c(C(=O)NCC(c3cccs3)N3CCOCC3)c2)cc1 (stereo unspecified),-3.99% (inactive)
12,COc1cccc(N(C)C(=O)[C@@H](C)[C@@H](O)c2ccc3ccccc3c2)c1,-0.17% (inactive)
13,CC(C)Cn1cnc2c1c(=O)n(CC(=O)NN)c(=O)n2Cc1ccccc1,-18.6% (inactive)
14,CCOC(=O)[C@]12CCCC=C1N(Cc1ccc(OC)cc1)C(=O)[C@@H]2CC(=O)N1CCOCC1,0.69% (inactive)
15,CC(=O)OCCN1CCCC12CCC(c1ccccc1)CC2 (stereo unspecified),-1.82% (inactive)
16,COc1ccccc1C(=O)Nc1ccc(OCC(=O)N2CCCCC2)cc1,3.96% (inactive)

row,SMILES,inhibition
1,COc1ccc(-n2ncc3c2CC(C)(C)CC3NC(=O)CCc2c(C)nn(C)c2C)cc1 (stereo unspecified),2.97% (inactive)
2,COC(=O)C1CN(CC(C)C)CCS(=O)(=O)N1Cc1ccc(C)cc1 (stereo unspecified),2.01% (inactive)
3,CN(CCc1ccccc1)C(=O)Cn1nc(-c2ccccc2)ccc1=O,1.49% (inactive)
4,Cc1ccc(-c2c(C)n([O-])c3c([n+]2=O)CCC3)cc1,1.87% (inactive)
5,CC(=O)c1ccc(N2CCN(CC(=O)Nc3ccccc3N3CCOCC3)CC2)cc1,-2.41% (inactive)
6,CC(C)C(C#CC1CC1)N(Cc1ccc2c(c1)OCO2)C(N)=NC(=O)/C=C/c1cccc(C(F)(F)F)c1 (stereo unspecified),0.02% (inactive)
7,O=C(COC(=O)Cc1ccccc1F)NCCc1ccccc1,-0.55% (inactive)
8,COc1ccc(CSc2nnc(-c3cccc(C)c3)n2C)cc1,1% (inactive)
9,COC(=O)[C@H](C(C)C)N(CCc1cn(Cc2ccccc2)nn1)S(=O)(=O)c1ccc(F)cc1Br,1.89% (inactive)
10,COc1ccc(C(=O)c2c(C)c(CCC#N)n3ccccc23)c(OC)c1,-3.69% (inactive)
11,O=C(c1ccccn1)c1ncc(C(F)(F)F)cc1Cl,1.59% (inactive)
12,Cc1cc(NS(=O)(=O)c2ccc(NC(=O)CSc3nnc(-c4ccc(C(C)(C)C)cc4)n3Cc3ccco3)cc2)nc(C)n1,-1.67% (inactive)
13,CNC(=O)C[C@H]1C(=O)N(c2ccc(OC)cc2)C[C@@H]1Cc1ccccc1,1.07% (inactive)
14,O=[N+]([O-])c1cc(C(F)(F)F)ccc1NN=C1CCCC1,11.1% (active)
15,Cc1ccc(C(=O)N2CCN(C(=O)N3CCOCC3)CC2)cc1,10.4% (active)
